# Source: PubChem BioAssay (NCI)
# About 83,000 compounds went through this panel and 20% of them were active in at least one assay; those are over-represented in the sample as a whole.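 Assay: single dose, 48 h. Readout: percent growth (0 = no net growth; negative = cell death). Active: <10.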 A number with no mark means an inactive call. Active and inactive are the calls of the source.
# Tested on: SF-539 CNS
# Assay: NCI-60 one-dose screen, 48 h (100 = growth as untreated, 0 = no growth, -100 = all killed)
# Settings: 10 µM unless noted
row,SMILES,growth
1,CN(C[C@H]1Cc2c(cccc2N2CCN(c3ncccn3)CC2)CN1)[C@H]1CCCc2cccnc21,55.5%
2,COc1ccc(-c2cnoc2-c2ccc(OC)cc2O)cc1,19.7%
3,COc1ccc(/C=N\NC(=O)CN2CCN(c3cc4c(cc3F)c(=O)c(C(=O)N/N=C/c3ccc(OC)c(OC)c3)cn4C3CC3)CC2)cc1OC,-21.8% (active)
4,C1=Cc2ccccc2N(c2nnc(-c3ccccc3)o2)c2ccccc21,103%
5,COc1ccc(-c2nc3sc(-c4cc(OC)c(OC)c(OC)c4)nn3c2/C=C2/C(=O)Nc3ccc(F)cc32)cc1,97.7%
6,O=C(Oc1ccccc1[N+](=O)[O-])C1CCCN1C(=O)OCc1ccccc1 (stereo not drawn),97.2%
7,CC(C)(C)OC(=O)NC(CSCc1ccccc1)C(=O)ON1C(=O)CCC1=O (stereo not drawn),99.5%
8,O=S(=O)(NCCCNc1nccc(-n2ccc3cccnc32)n1)c1ccc(Br)cc1,103%
9,COc1ccc(/C=C2\Oc3cc(OCCCN4CCCC4)ccc3C2=O)cc1,79.7%
10,Cc1csc(NC(c2ccc(Br)cc2)c2c(C)nc3ccccn23)n1 (stereo not drawn),101%
11,Cn1c(=O)cc(NC(=O)CN2CCN(c3cc4c(cc3F)c(=O)c(C(=O)O)cn4C3CC3)CC2)[nH]c1=O,102%
12,CC(C)(C)n1cc(-c2ccnc(NCCNS(=O)(=O)c3ccc(F)cc3)c2)c(-c2cccc(O)c2)n1,58.3%
13,CC(C)(C)n1cc(-c2ccnc(NCCNS(=O)(=O)c3ccc(Cl)cc3)c2)c(-c2cccc(O)c2)n1,68.1%
